Screens from PubChem.
The list is not random: actives were taken first. Their share in the collection is about 2.9%.
EPAC1 ag val – human EPAC1 agonism, validation | AID 1645883 | O95398 | EPAC1 Rap1b BODIPY-GDP exchange, fluorescence | actives 1% (n = 16,000) | Potency, µM, inactives show max response, positive = active, hits mostly activators; further: nearly all actives have a fitted effect of over 70% in size
Target sequence (O95398 whole entry, looked up): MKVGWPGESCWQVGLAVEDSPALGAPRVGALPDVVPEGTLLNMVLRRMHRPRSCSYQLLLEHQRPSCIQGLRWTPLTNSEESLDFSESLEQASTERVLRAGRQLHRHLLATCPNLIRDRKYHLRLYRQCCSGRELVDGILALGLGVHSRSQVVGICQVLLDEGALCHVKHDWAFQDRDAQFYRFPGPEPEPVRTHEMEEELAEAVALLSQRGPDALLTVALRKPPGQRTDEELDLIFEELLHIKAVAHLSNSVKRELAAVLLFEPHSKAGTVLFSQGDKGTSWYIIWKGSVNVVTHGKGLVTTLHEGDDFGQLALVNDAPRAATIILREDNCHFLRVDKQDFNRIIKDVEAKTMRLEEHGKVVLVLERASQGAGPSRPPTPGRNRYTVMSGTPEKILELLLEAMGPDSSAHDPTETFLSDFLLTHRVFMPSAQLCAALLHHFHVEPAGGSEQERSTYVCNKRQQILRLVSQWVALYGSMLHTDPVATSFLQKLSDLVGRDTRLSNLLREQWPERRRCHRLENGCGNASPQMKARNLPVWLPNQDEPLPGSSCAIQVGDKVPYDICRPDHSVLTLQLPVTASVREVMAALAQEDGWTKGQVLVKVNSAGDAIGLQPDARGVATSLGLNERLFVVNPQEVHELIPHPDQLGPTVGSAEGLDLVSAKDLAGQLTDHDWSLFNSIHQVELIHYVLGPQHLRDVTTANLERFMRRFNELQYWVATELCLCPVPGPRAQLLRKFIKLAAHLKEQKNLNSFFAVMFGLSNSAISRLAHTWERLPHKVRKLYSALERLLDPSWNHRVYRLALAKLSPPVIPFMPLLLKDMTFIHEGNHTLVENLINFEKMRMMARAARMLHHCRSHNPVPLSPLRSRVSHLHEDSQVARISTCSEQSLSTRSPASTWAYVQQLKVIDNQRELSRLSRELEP
EPAC2 antag – validation of human EPAC2 antagonists; actives 1.7% (n = 16,000); EPAC2 Rap1B BODIPY-GDP exchange, fluorescence; Q8WZA2; Potency, µM (series often up to 112 µM), for inactives: at the top dose activity, negative = inhibition, usual class: inhibitors;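 further: 100% = activation by cAMP agonist control; nearly all actives have a fitted effect of over 40% in size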
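Normalized against a 6.5 mM cAMP agonist control, compounds were tested on 100 nM EPAC2 exchanging Rap1B-bound BODIPY-GDP (250 nM) for 50 uM GDP. Fluorescence drop (ex 480, em 540 nm) was tracked at room temperature over 30 min at 5-min intervals.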
Numbers without * were called inactive; i = inactive; ? = inconclusive; ! = not confirmed by another sample; [ ] = dose if it differs, or a comment. The call rests on the fitted dose curve; in most records, active means well fitted curve in the direction sought with a large enough effect; inconclusive means small, poorly fitted or top-dose-only effect, or another doubt; inactive means no such curve, though single readings can be large; an effect the other way counts as inactive or inconclusive. Unless noted, on the % scale 0 is the no-effect control and ±100 the full control effect; potency means the concentration at half of the fitted maximal effect.

SMILES	EPAC1 ag val	EPAC2 antag
C=C1CCC(O)C/C1=C\C=C1/CCCC2(C)C1CCC2C(C)/C=C/C(C)C(C)C (stereo unspecified)	-72%	50µM*
CN(Cc1ccco1)c1nc(-c2ccccc2Cl)nc2ccccc12	100µM*	-30%
COCCn1c(=O)c(-c2ccccc2)nc2cnc(Nc3ccccc3)nc21	-14%	-15%
O=c1cnc2cnc(N3CCOCC3)nc2n1Cc1cccs1	-35%	-29%
c1ccc(Nc2nc(-c3ccc4c(c3)OCO4)nc3ccccc23)cc1	100µM*	-26%
O=C(c1ccco1)N1CCC2(CC1)CN(c1ccc(-c3ccccc3)cc1)C2	?	-24%
O=C(OC[C@H]1O[C@@H](OC(=O)c2cc(O)c(O)c(OC(=O)c3cc(O)c(O)c(O)c3)c2)[C@H](OC(=O)c2cc(O)c(O)c(OC(=O)c3cc(O)c(O)c(O)c3)c2)[C@@H](OC(=O)c2cc(O)c(O)c(OC(=O)c3cc(O)c(O)c(O)c3)c2)[C@@H]1OC(=O)c1cc(O)c(O)c(OC(=O)c2cc(O)c(O)c(O)c2)c1)c1cc(O)c(O)c(OC(=O)c2cc(O)c(O)c(O)c2)c1	-126%	22µM*
COc1ccc(C(=O)CC(=O)c2ccc(C(C)(C)C)cc2)cc1	-40%	3%
Nc1ccc(O)cc1	8%	?
COc1ccccc1CNc1nc(-c2cccc(C#N)c2)nc2ccccc12	100µM*	-17%
CN(CC1COCCO1)C(=O)c1cnn(-c2ncc3c(n2)-c2ccccc2CC3)c1C1CC1 (stereo unspecified)	15%	-21%
CC(=O)Oc1ccc2c(c1)CCC1C2CC[C@]2(C)C(OC(C)=O)CCC12 (stereo partly specified)	?	-21%
CN(C)c1ccc2ccc3cccc4ccc1c2c34	?	101%
COC(=O)CC1C(C)(C)C(OC(C)=O)C2CC3C4CC(=O)OC(c5ccoc5)[C@]4(C)CCC3[C@@]1(C)C2=O (stereo partly specified)	?	-16%
Cc1noc(C)c1-c1ccc2ncnc(N(C)C)c2c1	-1%	-11%
COc1ccccc1-c1oc2ccccc2c(=O)c1OC	5%	?
Cc1ccc(SC[C@H](C)CN2CC[C@H](C)CCC2=O)cc1	-43%	?
COC(=O)C[C@H]1c2cc(C(F)(F)F)ccc2S(=O)(=O)N1C(C)C	-79%	?
CC(=O)[C@]1(O)Cc2c(O)c3c(c(O)c2[C@@H](O[C@H]2C[C@H](N)[C@H](O)[C@H](C)O2)C1)C(=O)c1ccccc1C3=O	40µM*	i
O=C(Nc1ccc(Cl)cc1)Nc1ccc(Cl)c(Cl)c1	-4%	?
CCC(=O)O[C@H]1CC[C@H]2[C@@H]3CCc4cc(O)ccc4[C@H]3CC[C@]12C	-160%	50µM*
Cc1noc(C)c1-c1nc(N2CCOCC2)c2ccccc2n1	-31%	2%
FC(F)(F)C(Cl)Br (stereo unspecified)	-43%	-19%
CN1CC(O)C2=CC(=O)C(=O)C=C21 (stereo unspecified)	0%	79µM*
O=c1c(CCc2ccccc2)nc2cnc(N3CCNCC3)nc2n1C1CC1	?	11%
SMILES	EPAC1 ag val	EPAC2 antag
O=S(=O)(O)Oc1ccc(C(c2ccc(OS(=O)(=O)O)cc2)c2ccccn2)cc1	22%	-11%
COCC(=O)N1CCC2(CCCN(c3ccc(-c4ccccc4)cc3)C2)CC1	-7%	-10%
CCCCC(=O)O[C@H]1CC[C@H]2[C@@H]3CCc4cc(O)ccc4[C@H]3CC[C@]12C	-110%	50µM*
C#C[C@@]1(O)CCC2C3CCC4=CC(=O)CCC4C3CC[C@@]21CC (stereo partly specified)	9%	-21%
O=c1c(-c2cc(F)cc(F)c2)nc2cnc(N3CCNCC3)nc2n1Cc1ccc(F)cc1	?	50µM*
COC(=O)N1c2ccccc2C23[C@@H]4CN5CCC[C@]6(CCC12C(O)(C6)C4=O)[C@H]53	-16%	-1%
CCNc1ncc2nc(-c3cc(F)cc(F)c3)c(=O)n(CCC#N)c2n1	?	-37%
Brc1c(Br)c(Br)c2n[nH]nc2c1Br	-25%	40µM*
COc1ccccc1CNc1ccnc(-c2cccc(C#N)c2)n1	5%	?
CC(C)(CO)[C@@H](O)C(=O)NCCCO	1%	-10%
O=S(=O)(O)c1cc(I)c(O)c2ncccc12	13%	18%
COc1cc2c(cc1OC)-c1cc(=Nc3c(C)cc(C)cc3C)n(C)c(=O)n1CC2	?	14µM*!
Cc1cccc(CN2Cc3cccc4c3[C@H](C=CC4)CC2=O)c1	3%	32µM*
COc1ccccc1CNc1ccnc(-c2ccc3c(c2)OCO3)n1	100µM*	?
CC(C)=CCc1c(O)cc(C)oc1=O	-12%	0%
C[C@H](CCC(=O)NCC(=O)O)C1CC[C@H]2C3CC[C@@H]4C[C@H](O)CC[C@]4(C)C3C[C@H](O)[C@]12C (stereo partly specified)	-23%	10%
COC(=O)C1=C(C)NC(C)=C(C(=O)OCCCN2CCC(c3ccccc3)(c3ccccc3)CC2)[C@H]1c1cccc([N+](=O)[O-])c1	13%	?
CN(C)c1ncc2nc(CCc3ccccc3)c(=O)n(Cc3cccs3)c2n1	112µM*	11%
CC(C)CN1CCC2(CC1)CCN(C(=O)c1cccn1C)CC2	-53%	-8%
O=C1C[C@H]2C=CCc3cccc(c32)CN1Cc1ccc(F)cc1	26%	?
CCCCC[C@H](O)/C=C/[C@H]1[C@H](O)CC(=O)[C@@H]1CCCCCCC(=O)O	-15%	14µM*!
CN(C)c1ncc2ncc(=O)n(Cc3cccs3)c2n1	-6%	45µM*
CN(C)c1nc(-c2cccc(NS(C)(=O)=O)c2)nc2ccccc12	-21%	-16%
COCC(=O)N1CCC2(CCCN(C(=O)Nc3cccc(C#N)c3)C2)CC1	-33%	-21%
Clc1ccccc1C(c1ccccc1)(c1ccccc1)n1ccnc1	?	11µM*!
SMILES	EPAC1 ag val	EPAC2 antag
CCOC(=O)OC(C)OC(=O)[C@@H]1N2C(=O)[C@@H](NC(=O)[C@H](N)c3ccccc3)[C@H]2SC1(C)C (stereo partly specified)	-27%	5%[56.6 µM]
COc1ccc(Oc2ncc3nc(-c4cc(F)cc(F)c4)c(=O)n(CCC#N)c3n2)cc1	-63%	-23%
O=c1c(CCc2ccccc2)nc2cnc(N3CCNCC3)nc2n1Cc1ccc(F)cc1	18%	-23%
CC1(C)Oc2ccc3ccc(=O)oc3c2CC1=O	-33%	13%
CS(=O)(=O)c1ccc(-c2cc(Br)sc2-c2ccc(F)cc2)cc1	22%	40µM*
CC(=O)[C@]1(O)Cc2c(O)c3c(c(O)c2[C@@H](O[C@H]2C[C@H](N)[C@H](O)[C@H](C)O2)C1)C(=O)c1c(O)cccc1C3=O	112µM*	i
CCc1ccc(CCOc2ccc(CC3SC(=O)NC3=O)cc2)nc1 (stereo unspecified)	-19%	2%
